For assay [1] the following is noted: Ebola virus entry assay, green fluorescence channel.
For assay [2] the following is noted: Ebola virus entry assay, blue channel fluorescence.
For assay [3] the following is noted: Ebola virus entry assay, ratio channel.
For assay [4] the following is noted: Ebola virus entry assay, green channel fluorescence.
The conditions of assay [5]: Ebola virus entry assay, reporter ratio channel; Channel type: primary.
For assay [6] the following is noted: Ebola virus entry assay, blue channel (ratio component).

A number with no mark means an inactive call. For part of these data: Entries with a potency or affinity are not part of this list. The source made the active and inactive calls. How the calls were made is not given here. Square brackets hold non-standard residues; d marks the D form. Peptide text beside a SMILES is read from it. * marks the point of attachment. Sta = CC(C)C[C@H](N)[C@@H](O)CC(=O)O; Isovaleryl = CC(C)CC(=O)*
Wherever efficacy is given: 0% is about no effect.

Regarding `OC[C@]1(O)OC[C@@H](O)[C@H](O)[C@@H]1O`, in assay [1], the efficacy is -31%. Also, the molecule was classed as inactive in assay [2], in assay [3], in assay [4], in assay [5] and in assay [6].
For the molecule `CC1(C)OC[C@@H](COC(=O)CCc2ccc(OC[C@@H](O)CNCCNC(=O)N3CCOCC3)cc2)O1`, the efficacy in assay [1] was -15.7%. The result in assay [2], in assay [3], in assay [4], in assay [5] and in assay [6] was inactive.
On to `CN1CCN(c2cc3c(nn2)Oc2ccccc2N3C)CC1`, for which, in assay [1], the efficacy was -18%. Moreover, the call in assay [2], in assay [3], in assay [4], in assay [5] and in assay [6] was inactive.
`COc1cc(OC)cc(OC)c1`: the efficacy in assay [1] is -13.9%. The molecule was called inactive in assay [2], in assay [3], in assay [4], in assay [5] and in assay [6].
Take `O=[N+]([O-])c1nccn1CO[C@@H](CO)[C@H](O)CO`: the efficacy in assay [1] is -11.8%. For the same molecule, the molecule was called inactive in assay [2], in assay [3], in assay [4], in assay [5] and in assay [6].
`O=C(NOCC1CC1)c1ccc(F)c(F)c1Nc1ccc(I)cc1Cl`: the efficacy in assay [1] is 18.5%. Moreover, the AC50 in assay [2] is 7.94 µM (active); in assay [3], 15.8 µM (active); in assay [5], 15.8 µM (active). Further, the call in assay [4] and in assay [6] was inactive.
For `CC(=O)/C=C/C=C1/C2CCC(C2)C1(C)C` (configuration not stated), in assay [1], the efficacy was -14.5%. Moreover, the call in assay [2], in assay [3], in assay [4], in assay [5] and in assay [6] was inactive.
`CCC(=O)c1ccc(O)cc1`: the efficacy in assay [1] was -30%. For the same molecule, the call in assay [2], in assay [3], in assay [4], in assay [5] and in assay [6] was inactive.
Take `Nc1ccc(C(=O)NCC(=O)O)cc1`: the efficacy in assay [1] was 34%. Besides, the outcome in assay [2], in assay [3], in assay [4], in assay [5] and in assay [6] was inactive.
In the case of `O=C(CCN1CCN(CCO)CC1)N1c2ccccc2Sc2ccc(C(F)(F)F)cc21`, the efficacy in assay [1] is 14.8%. The molecule was called inactive in assay [2], in assay [3], in assay [4], in assay [5] and in assay [6].
As for `CC(C)CC(=O)N[C@H](C(=O)N[C@H](C(=O)N[C@@H](CC(C)C)[C@@H](O)CC(=O)N[C@@H](C)C(=O)N[C@@H](CC(C)C)[C@@H](O)CC(=O)O)C(C)C)C(C)C` (Isovaleryl-VV[Sta]A[Sta]-OH), in assay [1], the efficacy was -12.4%. The result in assay [2], in assay [3], in assay [4], in assay [5] and in assay [6] was inactive.
For the molecule `Cc1[nH]c(C)c(Cl)c(=O)c1Cl`, in assay [1], the efficacy was 22.5%. Further, the molecule was called inactive in assay [2], in assay [3], in assay [4], in assay [5] and in assay [6].
Consider `COc1ccc2c(C(=O)c3ccc(Cl)cc3)c(C)n(CC(=O)O)c2c1`, for which the efficacy in assay [1] is 38%. In addition, the molecule was classed as inactive in assay [2], in assay [3], in assay [4], in assay [5] and in assay [6].
On to `O=C(O)C(=O)Nc1cccc(-c2nn[nH]n2)c1`, for which the efficacy in assay [1] is 14.4%. The outcome in assay [2], in assay [3], in assay [4], in assay [5] and in assay [6] was inactive.
As for `ClCc1cccc(Cl)c1`, the efficacy in assay [1] is -21.7%. Also, the outcome in assay [2], in assay [3], in assay [4], in assay [5] and in assay [6] was inactive.
As for `OCC(O)CS` (configuration not stated), in assay [1], the efficacy is -11.9%. Also, the molecule was called inactive in assay [2], in assay [3], in assay [4], in assay [5] and in assay [6].
For `O=C(OCC(O)CO)c1ccccc1Nc1ccnc2c(C(F)(F)F)cccc12` (configuration not stated), the efficacy in assay [1] is 31.1%. The molecule was called inactive in assay [2], in assay [3], in assay [4], in assay [5] and in assay [6].
Regarding `CC(CC(C(N)=O)(c1ccccc1)c1ccccc1)N(C)C` (configuration not stated), the efficacy in assay [1] was 13%. Moreover, the call in assay [2], in assay [3], in assay [4], in assay [5] and in assay [6] was inactive.
In the case of `C[C@]12CC[C@H]3[C@@H](CCC4=CC(=O)CC[C@@]43C)[C@@H]1CC[C@@H]2C(=O)O`, in assay [1], the efficacy was -23.5%. Besides, the molecule was called inactive in assay [2], in assay [3], in assay [4], in assay [5] and in assay [6].
Turning to `COc1ccc2c(c1)C(=O)N(CCc1ccc(S(=O)(=O)NC(=O)NC3CCCCC3)cc1)C(=O)C2(C)C`, the efficacy in assay [1] was -16.1%. Further, the molecule was called inactive in assay [2], in assay [3], in assay [4], in assay [5] and in assay [6].
For the molecule `CC(C)CCCC(C)N` (configuration not stated), the efficacy in assay [1] was -16.5%. Moreover, the molecule was called inactive in assay [2], in assay [3], in assay [4], in assay [5] and in assay [6].
For `CCCc1ncc(C(=O)O)s1`, the efficacy in assay [1] was -25.8%. The molecule was called inactive in assay [2], in assay [3], in assay [4], in assay [5] and in assay [6].
Take `CC(=O)Oc1ccc(C2(c3ccc(OC(C)=O)cc3)C(=O)Nc3ccccc32)cc1`: in assay [1], the efficacy is -16%. Besides, the call in assay [2], in assay [3], in assay [4], in assay [5] and in assay [6] was inactive.
Take `C[C@]12C=CC(=O)C=C1CC[C@H]1[C@@H]3C[C@@H](O)[C@](O)(C(=O)CO)[C@@]3(C)C[C@H](O)[C@@]12F`: the efficacy in assay [1] is 17%. For the same molecule, the outcome in assay [2], in assay [3], in assay [4], in assay [5] and in assay [6] was inactive.
`CCCSS/C(CCO)=C(\C)N(C=O)Cc1cnc(C)nc1N`: the efficacy in assay [1] was -15.5%. Further, the result in assay [2], in assay [3], in assay [4], in assay [5] and in assay [6] was inactive.
As to `CCCCOc1ccc(CC(=O)NO)cc1`, the efficacy in assay [1] is -9.53%. Besides, the molecule was classed as inactive in assay [2], in assay [3], in assay [4], in assay [5] and in assay [6].
As for `COc1cc(N)c(Cl)cc1C(=O)NC1CN2CCC1CC2` (configuration not stated), the efficacy in assay [1] is -20.5%. The molecule was called inactive in assay [2], in assay [3], in assay [4], in assay [5] and in assay [6].

The term AC50 denotes the midpoint of the concentration-response curve, whichever way the signal moves.

These data come from PubChem BioAssay (NCATS).
